Records with an inconclusive call do not appear. Activity calls are given as the source filed them. Unless noted, calls come from the whole dose curve; as a rule, active = well fitted curve in the direction sought with a large enough effect in the repeat runs; inconclusive = weak or mixed curves; inactive = no such curve, though single readings can be large; an effect the other way counts as inactive or inconclusive.
Experiments:
[1] = molecular target: Thyrotropin receptor (Homo sapiens) (UniProt P16473); assay: qHTS assay to identify small molecule agonists of the thyroid stimulating hormone receptor (TSHR) signaling pathway (AID 1224843; calls by dose curve; note: nearly all actives have a fitted effect of over 45% in size)
Procedure, shortened: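 Agonist-mode screen: TSHR HEK293 cells received test chemicals for half an hour at room temperature, then HTRF cAMP detection reagents for one hour prior to fluorescence measurement. Each chemical ran as a 15-concentration series, triplicated.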

[2] = qHTS assay to identify small molecule agonists of the hypoxia (HIF-1) signaling pathway - cell viability counter screen (AID 1224844; calls by dose curve; note: nearly all actives have a fitted effect of over 50% in size)
Procedure, shortened: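 In this counter screen, HRE-bla ME-180 cell viability after 17 hrs of compound exposure at 37C was read by CellTiter-Glo luminescence, multiplexed with the beta-lactamase reporter measurement.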

[3] = qHTS assay to identify small molecule agonists of H2AX (AID 1224845; active = well fitted activation curve with a large enough effect in the signal ratio in the repeat runs, not every such curve was filed as active; the % refers to the signal ratio)
Procedure, shortened: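 Wild-type CHO-K1 cells, plated overnight, exposed 3hr at 37C to 15 concentrations (0.76% DMSO final). Lysed, then HTRF anti-pH2AX (S139) cryptate and anti-H2AX-d2 antibodies, 24 hr room temperature; 665/620 nm emission read.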

[4] = qHTS assay to identify small molecule agonists of the hypoxia (HIF-1) signaling pathway (AID 1224846; active = well fitted activation curve with a large enough effect in the signal ratio in the repeat runs, not every such curve was filed as active; the % refers to the signal ratio)
Procedure, shortened: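 ME-180 HRE-bla reporter cells; compounds in DMSO, 17 h at 37C; read-out beta-lactamase via CCF4-AM FRET.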

[5] = qHTS assay to identify small molecule agonists of H2AX - cell viability counter screen (AID 1224847; calls by dose curve; note: top concentration of the series differs between compounds; nearly all actives have a fitted effect of over 30% in size)
Procedure, shortened: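 Counter-screen for viability: CellTiter-Glo ATP luminescence read after 3 h compound treatment (15-point titration, 0.76% DMSO final) of CHO-K1 cells at 37C, with 30 min room-temperature reagent incubation.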

[6] = qHTS RealTime-Glo MT Cell Viability Assay in HepG2 cells - 24 hour (AID 1224867); note: nearly all actives have a fitted effect of over 50% in size
Procedure, shortened: (§1)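 qHTS, HepG2, 600 cells/well, RealTime-Glo (NanoLuc + prosubstrate) added with cells; 5 h preincubation; DMSO compound addition; 37 C; luminescence at 0/8/16/24/32/40 h.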

[7] = qHTS RealTime-Glo MT Cell Viability Assay in HEK293 cells - 32 hour (AID 1224868); note: top concentration of the series differs between compounds; nearly all actives have a fitted effect of over 50% in size
Procedure, shortened: (§2)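 Assay medium contained NanoLuc luciferase plus cell-permeant prosubstrate, added with HEK293 cells at 600 cells/well. After 5 h at 37 C/5% CO2 compounds were added; plates stayed at 37 C for 40 h with serial luminescence reads.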

[8] = A CellTox Green Cytotoxicity Assay to monitor cytotoxicity in HEK293 cells - 0 hour (AID 1224869); note: nearly all actives have a fitted effect of over 50% in size
Procedure, shortened: (§3)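 Real-time, in one plate: 600 HEK293 cells/well with dead-cell DNA dye, pinned compound after 5 h, 37 C incubation over 40 h; viable cells give no appreciable fluorescence.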

[9] = qHTS RealTime-Glo MT Cell Viability Assay in HepG2 cells - 40 hour (AID 1224870); note: nearly all actives have a fitted effect of over 50% in size
Procedure, shortened: (§4)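 HepG2 cells (600/well) mixed with RealTime-Glo MT reagent, settled 5 h at 37 C/5% CO2 before compound addition. Nonlytic NanoLuc luminescence from viable-cell prosubstrate reduction read repeatedly during 40 h treatment at 37 C.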

[10] = A CellTox Green Cytotoxicity Assay to monitor cytotoxicity in HEK293 cells - 40 hour (AID 1224871); note: nearly all actives have a fitted effect of over 45% in size
Procedure, shortened: as §3

[11] = qHTS RealTime-Glo MT Cell Viability Assay in HEK293 cells - 40 hour (AID 1224874); conditions: RealTime-Glo luminescence; max response: hits give low values; note: nearly all actives have a fitted effect of over 50% in size
Procedure, shortened: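 Kinetic, non-lysing viability readout. Seed HEK293 (600/well) with reagent, incubate 5 h at 37 C/5% CO2, pin 23 nL compound in DMSO, incubate at 37 C, read luminescence at 0, 8, 16, 24, 32, 40 h.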

[12] = A CellTox Green Cytotoxicity Assay to monitor cytotoxicity in HEK293 cells - 24 hour (AID 1224875); note: nearly all actives have a fitted effect of over 45% in size
Procedure, shortened: as §3

[13] = A CellTox Green Cytotoxicity Assay to monitor cytotoxicity in HepG2 cells - 16 hour (AID 1224876); note: nearly all actives have a fitted effect of over 45% in size
Procedure, shortened: (§5)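 Cytotoxicity was tracked as dead-cell DNA fluorescence in HepG2 cells treated with test compounds at 37 C; each time-point value comes from one kinetic series spanning 0, 8, 16, 24, 32 and 40 h.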

[14] = qHTS RealTime-Glo MT Cell Viability Assay in HepG2 cells - 32 hour (AID 1224877); note: nearly all actives have a fitted effect of over 55% in size
Procedure, shortened: as §1

[15] = A CellTox Green Cytotoxicity Assay to monitor cytotoxicity in HepG2 cells - 24 hour (AID 1224878); note: nearly all actives have a fitted effect of over 45% in size
Procedure, shortened: as §5

[16] = A CellTox Green Cytotoxicity Assay to monitor cytotoxicity in HepG2 cells - 40 hour (AID 1224879); note: nearly all actives have a fitted effect of over 40% in size
Procedure, shortened: as §5

[17] = qHTS RealTime-Glo MT Cell Viability Assay in HEK293 cells - 16 hour (AID 1224872)
Procedure, shortened: as §2

[18] = qHTS RealTime-Glo MT Cell Viability Assay in HepG2 cells - 8 hour (AID 1224873); note: nearly all actives have a fitted effect of over 55% in size
Procedure, shortened: as §4

[19] = qHTS assay to identify small molecule agonists of the estrogen related receptor (ERR) signaling pathway from Tox21 library (AID 1224849; calls by dose curve; note: nearly all actives have a fitted effect of over 15% in size); conditions: ERR reporter cell line, ONE-Glo luciferase, 18 h; at 92.4 µM (top of the series) unless noted
Procedure, shortened: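 Luciferase activity in ERR pathway reporter cells served as the agonist readout; exposure lasted 18 h at 37 C, with ONE-Glo detection after 30 min at room temperature.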

[20] = qHTS assay to identify small molecule antagonists of the estrogen related receptor (ERR) signaling pathway from Tox21 library (AID 1224848); note: nearly all actives have a fitted effect of over 50% in size
Procedure, shortened: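 Quantitative high-throughput format: ERR reporter cells (2,000/well) pre-incubated 6 h, treated 18 h at 37 C with compounds in DMSO alongside positive and negative controls, then read by ONE-Glo luminescence.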
% is set by controls: 0 for no effect and ±100 for the full control effect.

Chain of Thyrotropin receptor (Homo sapiens) (P16473 whole entry, looked up): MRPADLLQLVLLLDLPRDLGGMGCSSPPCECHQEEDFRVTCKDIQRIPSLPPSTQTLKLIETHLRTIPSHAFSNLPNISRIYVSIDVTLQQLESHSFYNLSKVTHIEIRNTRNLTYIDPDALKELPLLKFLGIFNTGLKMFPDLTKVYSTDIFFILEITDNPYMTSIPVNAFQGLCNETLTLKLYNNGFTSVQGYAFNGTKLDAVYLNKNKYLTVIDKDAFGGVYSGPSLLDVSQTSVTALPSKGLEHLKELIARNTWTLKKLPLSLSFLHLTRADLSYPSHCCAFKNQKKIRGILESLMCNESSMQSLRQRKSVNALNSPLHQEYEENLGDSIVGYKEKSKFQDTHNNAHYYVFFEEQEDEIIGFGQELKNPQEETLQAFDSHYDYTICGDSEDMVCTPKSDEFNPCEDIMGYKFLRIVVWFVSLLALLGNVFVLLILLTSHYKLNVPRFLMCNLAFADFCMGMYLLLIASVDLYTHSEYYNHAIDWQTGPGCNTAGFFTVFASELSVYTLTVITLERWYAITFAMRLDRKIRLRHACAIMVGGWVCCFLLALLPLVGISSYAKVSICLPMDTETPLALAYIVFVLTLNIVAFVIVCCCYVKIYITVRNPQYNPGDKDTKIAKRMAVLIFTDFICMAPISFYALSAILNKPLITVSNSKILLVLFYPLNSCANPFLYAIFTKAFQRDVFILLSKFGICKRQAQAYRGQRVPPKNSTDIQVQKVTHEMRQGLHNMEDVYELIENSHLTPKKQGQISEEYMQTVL

CCOS(C)(=O)=O
inactive: Potency [1] | Potency [2] | Potency [3] | outcome [4] | Potency [5] | Potency [6] | Potency [7] | Potency [8] | Potency [9] | Potency [10] | max response [11] -7.66% | Potency [12] | Potency [13] | Potency [14] | Potency [15] | Potency [16]

Cl/C=C\Cl
inactive: Potency [1] | Potency [2] | Potency [3] | outcome [4] | Potency [5] | Potency [6] | Potency [7] | Potency [8] | Potency [9] | Potency [10] | Potency [17] | Potency [18] | max response [11] 0.558% | Potency [12] | Potency [13] | Potency [14] | Potency [15] | Potency [16]

ClCC(Br)CBr (stereo unspecified)
inactive: Potency [1] | Potency [2] | Potency [3] | outcome [4] | Potency [5] | Potency [6] | Potency [7] | Potency [8] | Potency [9] | Potency [10] | Potency [17] | max response [11] 14.6% | Potency [12] | Potency [13] | Potency [14] | Potency [15] | Potency [16]

c1ccoc1
inactive: Potency [1] | Potency [2] | Potency [3] | outcome [4] | Potency [5] | Potency [6] | Potency [7] | Potency [8] | Potency [9] | Potency [10] | Potency [17] | max response [11] -1.82% | Potency [12] | Potency [13] | Potency [14] | Potency [15] | Potency [16]

CC(C)(Cl)[N+](=O)[O-]
inactive: Potency [1] | Potency [2] | Potency [3] | outcome [4] | Potency [5] | activity change, positive = activation [19] -29.2% | Potency [6] | Potency [7] | Potency [8] | Potency [10] | Potency [17] | max response [11] 2.49% | Potency [12] | Potency [13] | Potency [14] | Potency [15] | Potency [16]

N#Cc1ccc(Cl)cc1
inactive: Potency [1] | Potency [2] | Potency [3] | outcome [4] | Potency [5] | Potency [20] | activity change, positive = activation [19] 0.802% | Potency [6] | Potency [7] | Potency [8] | Potency [9] | Potency [10] | Potency [18] | max response [11] 2.27% | Potency [12] | Potency [14] | Potency [15] | Potency [16]

Clc1cc(Cl)c(Cl)c(Cl)c1
inactive: Potency [1] | Potency [2] | Potency [3] | outcome [4] | Potency [5] | Potency [6] | Potency [7] | Potency [8] | Potency [9] | Potency [10] | Potency [17] | Potency [18] | max response [11] -4.38% | Potency [12] | Potency [13] | Potency [14] | Potency [15] | Potency [16]
